These results are taken from PubChem BioAssay (NCI).

Some test systems named below: NCI-H23 lung; NCI-H226 lung; NCI-H322M lung; NCI-H460 lung; HOP-92 NSCLC; NCI-H522 lung; A549/ATCC NSCLC; 786-0 renal; COLO 205 colon.
What all share (experiment): NCI-60 one-dose screen, 48 h (100 = growth as untreated, 0 = no growth, -100 = all killed)
Holding throughout (conditions): 10 µM unless noted

Compounds without any hit were thinned out: in the full panel of roughly 83,000, 20% have a hit.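 Results are percent growth after 48 hours of single-concentration exposure. 100 means growth as in untreated cells, lower positive values show inhibition; negative values down to -100 show cell death.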 Values without a mark were called inactive. Calls of active or inactive are those of the source. How the source made its calls: active means growth percent below 10; inactive means the rest.

With `Nc1nc(Nc2ccc(OCc3cccc(F)c3)cc2)c2c(n1)[nH]c1ccc(O)cc12`, the growth in the assay with NCI-H23 lung was 6.71% (active); with NCI-H226 lung, -56.2% (active); with NCI-H322M lung, 3.43% (active); in the assay on NCI-H460 lung it was -49.2% (active); in the assay on HOP-92 NSCLC, -31.3% (active); in the assay with NCI-H522 lung, -76.2% (active). Besides, the values for the growth in the assay on A549/ATCC NSCLC, with 786-0 renal and in the assay on COLO 205 colon were -27.1% (active), -96.6% (active) and -77.5% (active), respectively.
As for `CC(CCC(=O)O)[C@H]1CCC2C3C(=O)C[C@@H]4CC(=O)CC[C@]4(C)C3CC(=O)[C@@]21C` (stereo partly specified), the growth in the assay on NCI-H23 lung was 101%; with NCI-H226 lung it was 103%; with NCI-H322M lung, 111%; in the assay on NCI-H460 lung it was 107%; in the assay on HOP-92 NSCLC it was 96.2%; in the assay on NCI-H522 lung, 117%. The figures for the growth in the assay with A549/ATCC NSCLC, with 786-0 renal and in the assay with COLO 205 colon were 98.7%, 106% and 119%, respectively.
On to `CCCCC(=O)Nc1nc2ccc(SCCC)cc2s1`, for which the growth is 68.5% with NCI-H23 lung; 49.7% in the assay on NCI-H226 lung; 82.4% with NCI-H322M lung; 32% in the assay with NCI-H460 lung; 20.8% in the assay on HOP-92 NSCLC; 28.8% in the assay with NCI-H522 lung. In addition, the figures for the growth in the assay on A549/ATCC NSCLC, in the assay with 786-0 renal and with COLO 205 colon were 35.8%, 65% and 51.6%, respectively.
For `O=C(NCCNc1nccc(-c2c(-c3cccc(O)c3)nc3sccn23)n1)c1cc(N2CCOCC2)cc(C(F)(F)F)c1`, the growth in the assay with NCI-H23 lung was 106%; with NCI-H226 lung, 106%; in the assay on NCI-H322M lung, 107%; in the assay on NCI-H460 lung, 96.2%; in the assay with HOP-92 NSCLC, 87.7%; with NCI-H522 lung, 78.6%. The results for the growth with A549/ATCC NSCLC, with 786-0 renal and in the assay with COLO 205 colon were 88.6%, 86.6% and 32.7%, respectively.
For the compound `CCN(CC)CCNC(=O)c1c(C)[nH]c(/C=C2\C(=O)Nc3cc(NC(=O)NC(=O)c4ccc(OC)cc4F)ccc32)c1C`, the growth in the assay with NCI-H23 lung was 103%; with NCI-H226 lung, 108%; in the assay with NCI-H322M lung, 105%; in the assay on NCI-H460 lung, 83.7%; in the assay on HOP-92 NSCLC, 94.9%; with NCI-H522 lung it was 104%. In addition, the growth was 85.3% with A549/ATCC NSCLC, -55.6% (active) in the assay with 786-0 renal and 94.7% with COLO 205 colon.
In the case of `Cc1ccn2cc(Cc3cc(=O)oc4c3ccc3ccccc34)c(=O)nc2c1`, the growth was 96.6% in the assay on NCI-H23 lung; 96.6% in the assay on NCI-H226 lung; 101% with NCI-H322M lung; 106% in the assay with NCI-H460 lung; 98.8% in the assay on HOP-92 NSCLC; 75.1% in the assay with NCI-H522 lung. Besides, the growth is 89.9% in the assay on A549/ATCC NSCLC, 95.5% with 786-0 renal and 102% in the assay with COLO 205 colon.
Consider `O=C(O)c1ccc(-c2nn(-c3ccc(C(=O)O)cc3)cc2/C=N/Nc2c(F)c(F)cc(F)c2F)cc1`, for which the growth was 96% with NCI-H23 lung; 103% with NCI-H226 lung; 99.9% in the assay with NCI-H322M lung; 114% in the assay with NCI-H460 lung; 115% in the assay with HOP-92 NSCLC; 89.2% in the assay with NCI-H522 lung. The growth is 97.7% in the assay with A549/ATCC NSCLC, 112% in the assay with 786-0 renal and 111% with COLO 205 colon.
As to `CC(C)(C)OC(=O)N1CCN(CCn2cc(C(F)(F)F)c3c(Cl)ncnc32)CC1`, the growth was 44.8% in the assay on NCI-H23 lung; 108% in the assay on NCI-H226 lung; 96.2% in the assay with NCI-H322M lung; 59.3% with NCI-H460 lung; -23.1% (active) in the assay on HOP-92 NSCLC; -2.6% (active) in the assay with NCI-H522 lung. Besides, the figures for the growth in the assay on A549/ATCC NSCLC, in the assay with 786-0 renal and in the assay on COLO 205 colon were 96%, 107% and 102%, respectively.
With `CC(=O)Nc1ccc(OC(=O)c2ccccc2O)cc1`, the growth in the assay with NCI-H23 lung is 99.5%; with NCI-H226 lung it was 106%; in the assay with NCI-H322M lung it was 111%; in the assay on NCI-H460 lung, 106%; in the assay on HOP-92 NSCLC, 85%; with NCI-H522 lung, 106%. In addition, the growth was 102% in the assay with A549/ATCC NSCLC, 107% in the assay on 786-0 renal and 108% in the assay with COLO 205 colon.
For `O=C(CNc1cccnc1)Nc1ccc(C(=O)/C=C/c2ccc(Cl)cc2)cc1`, the growth is 91.7% with NCI-H23 lung; 86.4% in the assay on NCI-H226 lung; 95.9% in the assay on NCI-H322M lung; 93.5% with NCI-H460 lung; 90.7% in the assay with HOP-92 NSCLC; 89.4% in the assay on NCI-H522 lung. For the same compound, the growth was 88.3% in the assay on A549/ATCC NSCLC, 105% in the assay with 786-0 renal and 106% in the assay on COLO 205 colon.
On to `Clc1ccc2c(NCCNc3nc(Cl)nc4ccccc34)ccnc2c1`, for which the growth is -61.7% (active) in the assay with NCI-H23 lung; -80% (active) in the assay with NCI-H226 lung; -26.4% (active) in the assay on NCI-H322M lung; -65.4% (active) in the assay on NCI-H460 lung; -67.6% (active) in the assay on HOP-92 NSCLC; -84.6% (active) in the assay on NCI-H522 lung. Moreover, the growth in the assay on A549/ATCC NSCLC was -88% (active); with 786-0 renal it was -94.1% (active); in the assay with COLO 205 colon, -85.8% (active).
For the compound `Nc1n[nH]c2cccc(C#Cc3cccc(NC(=O)c4cccc(C(F)(F)F)c4)c3)c12`, the growth in the assay on NCI-H23 lung was 39.5%; in the assay on NCI-H226 lung, 44%; with NCI-H322M lung, 46.5%; in the assay with NCI-H460 lung, 40.3%; with HOP-92 NSCLC, -4.2% (active); with NCI-H522 lung it was 41.2%. In addition, the growth is 43.4% in the assay on A549/ATCC NSCLC, 23.1% in the assay on 786-0 renal and 16.5% with COLO 205 colon.
In the case of `COc1cc2c(cc1OC)-c1c(oc3c4c(ccc3c1=O)OC(C)(C)C=C4)CO2`, the growth with NCI-H23 lung is 45.6%; in the assay on NCI-H226 lung, 89.3%; in the assay on NCI-H322M lung, 86.2%; with NCI-H460 lung, 77.1%; in the assay with HOP-92 NSCLC, 90.2%; with NCI-H522 lung it was 56.7%. For the same compound, the growth is 71.3% in the assay on A549/ATCC NSCLC, 76.6% in the assay with 786-0 renal and 113% in the assay with COLO 205 colon.
Consider `CCC(N)(C(=O)O)c1ccc(F)cc1` (stereo unspecified), for which the growth in the assay with NCI-H23 lung is 102%; in the assay with NCI-H226 lung, 106%; in the assay on NCI-H322M lung it was 113%; with NCI-H460 lung, 106%; in the assay on HOP-92 NSCLC it was 93.9%; in the assay on NCI-H522 lung, 90.2%. The growth is 81.5% with A549/ATCC NSCLC, 99.9% with 786-0 renal and 105% in the assay on COLO 205 colon.
